Test [1] concerns Vero E6 infected with SARS-CoV-2. As to the kind of experiment: morphology score (similarity to uninfected cells); higher = more like uninfected cells. The conditions noted are these: 24 h.
Test [2] has the same test system. As to the kind of experiment: SARS-CoV-2 infection rate relative to infected DMSO; higher = more infection, active = 60 or less. To be noted: 24 h.

Each structure is given as a SMILES string.

In test [1], `CC(N)Cc1ccc(O)cc1` (stereo not given) [hydroxyamphetamine] (10 µM) yielded a morphology score of -0.0633. Further, the SARS-CoV-2 infection rate in test [2] is 104% (inactive).

As to `COc1cc(F)c(C(C)C)cc1-c1ccc(C(F)(F)F)cc1CN1C(=O)O[C@H](c2cc(C(F)(F)F)cc(C(F)(F)F)c2)[C@@H]1C` [anacetrapib] (10 µM), in test [1], the morphology score was determined as 0.116. For the same compound, the SARS-CoV-2 infection rate in test [2] was 106% (inactive).

On to `CC(C)Oc1ccc(-c2nc(-c3cccc4c3CC[C@@H]4NCCO)no2)cc1C#N` [ozanimod] (0.833333 µM), for which the morphology score in test [1] amounted to 0.262. For the same compound, the SARS-CoV-2 infection rate in test [2] was 101% (inactive).

As to `NCCCC[C@H](N[C@@H](CCc1ccccc1)C(=O)O)C(=O)N1CCC[C@H]1C(=O)O` [lisinopril] (10 µM), the morphology score in test [1] is 0.0957. Also, the SARS-CoV-2 infection rate in test [2] was 100% (inactive).

Consider `CC(=O)NNC(=O)N1Cc2ccccc2Oc2ccc(Cl)cc21` (10 µM), for which the morphology score in test [1] was 0.0638. Besides, the SARS-CoV-2 infection rate in test [2] is 97.5% (inactive).

`COC(=O)C1=CO[C@@H](O)[C@@H]2C(CO)=CC[C@H]12` [genipin] (10 µM) had a morphology score in test [1] of 0.291. Further, the SARS-CoV-2 infection rate in test [2] was 112% (inactive).

`CCCCCCCCc1ccc(CCC(N)(CO)CO)cc1` [fingolimod] (10 µM) returned a morphology score in test [1] of 0.717. For the same compound, the SARS-CoV-2 infection rate in test [2] is 26.5% (active).

`Cc1c(F)cc(C(=O)NC2CC2)cc1-c1ccc(C(=O)NCC(C)(C)C)cn1` [losmapimod] (10 µM) came in with a morphology score in test [1] of 0.0455. Also, the SARS-CoV-2 infection rate in test [2] is 98.5% (inactive).

The compound `C1CCN2C[C@@H]3C[C@@H](CN4CCCC[C@@H]34)[C@H]2C1` [sparteine-sulfate] (10 µM) yielded a morphology score in test [1] of 0.00477. For the same compound, in test [2], the SARS-CoV-2 infection rate was 112% (inactive).

In test [1], `Cc1cc(O)c2c(c1)C(=O)c1cccc(O)c1C2=O` [chrysophanic-acid] (10 µM) gave a morphology score of -0.0993. Further, in test [2], the SARS-CoV-2 infection rate is 110% (inactive).

These data come from the supplement of paper PMC13380429.
